Test results: PubChem BioAssay AID624304 (Sanford-Burnham Center for Chemical Genomics, 2012)
The whole screen tested about 360,000 compounds, of which about 1,800 (0.5%) were called active. The sample as a whole holds a higher share of actives than the screen did. Values without a mark were called inactive.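 How the source made its calls: active means interference check ratio from 0.5 to 1.5 plus GFP to RFP signal ratio inhibition reaching or exceeding a fixed threshold (cut at about 30% in these data, passing the limit was not always enough); inactive means the rest.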

Assay: gst-4 reporter inhibition in live C. elegans – whole organism, uHTS, GFP/RFP fluorescence ratio, strain VP596, SKN-1 inhibitor project, primary screen (AID 624304)
Conditions: C. elegans VP596 Pgst-4::GFP/RFP ratio, acrylamide-induced, 24 h; at 21.8 µM; hits give high values
In the case of `Cc1ccc(P(=S)(c2ccc(C)o2)N2CCOCC2)o1`, the inhibition was 36.8% (active). Work on `CN(C)C(=O)Oc1ccc(NC(=O)N2CCOCC2)cc1` yielded an inhibition of 12%. In the case of `CC[N+]1(C)CCCC(OC(=O)C(O)(c2ccccc2)c2ccccc2)C1` (stereo not given), the inhibition was -6.17%. `CC1CCCN1CCC(C(N)=O)(c1ccccc1)c1ccccc1` (stereo not given) gave an inhibition of -0.187%. With `CN(C)CC1Oc2ccccc2OC1(O)c1ccccc1` (stereo not given) the inhibition was -1.82%.
